Measurements published in PubChem BioAssay.

Target: Concanavalin-A (Canavalia ensiformis) (UniProt P02866)
Assay: compounds binding concanavalin A lectin – biochemical, small-molecule microarray, Alexa647 label, 635 nm, artefact control for SMM control protein annotation, primary screen (AID 1127);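 note: z combines 667 nm emission intensity with signal-to-noise across three replicate slides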
Conditions: ConA-A647 binding fluorescence, higher = more signal

Sequence of Concanavalin-A (Canavalia ensiformis) (P02866 whole entry, looked up): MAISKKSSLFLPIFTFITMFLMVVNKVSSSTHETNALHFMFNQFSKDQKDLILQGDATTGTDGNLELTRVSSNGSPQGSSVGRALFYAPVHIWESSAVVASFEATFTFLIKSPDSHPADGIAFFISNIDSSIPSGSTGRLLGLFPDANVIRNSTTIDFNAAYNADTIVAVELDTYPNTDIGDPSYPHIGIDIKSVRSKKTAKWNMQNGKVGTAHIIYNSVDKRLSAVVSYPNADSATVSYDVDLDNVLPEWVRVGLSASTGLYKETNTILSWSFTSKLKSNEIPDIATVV

SMILES | composite z-score
CN1C=C(C(=O)OCCS(C)(=O)=O)C(C(=O)OCCS(C)(=O)=O)=CC(c2ccc(CO)cc2)=CC1C1CC1 (stereo not drawn) | 0.168
C=C[C@H](CO[Si](CC)(CC)CC)N(Cc1ccc(OC(C)=O)c(OC)c1)S(=O)(=O)c1ccc(Br)cc1 | 1.13
C[N+](C)(C)CCCCCCNC(=O)[C@@H]1C[C@@H]2C(=O)N[C@@H](Cc3ccccc3)C(=O)N2[C@@H]1c1cccc(OCCO)c1 | 0.622
NC(=O)[C@@H]1[C@H]2C(=O)O[C@H](c3ccccc3)[C@H](c3ccccc3)N2[C@H](c2ccc(O)cc2)[C@@]12C(=O)Nc1ccccc12 | -0.161
C=C(CCCC)/C(=C/C[C@@H](OC(C)=O)c1ccc(OCCO)cc1)c1cnc2ccccc2c1 | 0.555

Tested on: not listed separately
Assay: compounds binding Alexa647 anti-His antibody – biochemical, small-molecule microarray, 635 nm fluorescence, artefact control for SMM control protein annotation, primary screen (AID 1128);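 note: score merges feature fluorescence with signal-to-noise for each printed compound spot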
Conditions: higher = more signal

SMILES | composite z-score
CC(C)=CCN[C@H](CO)c1ccccc1 | -0.23
CCCC#C[Si](O[C@H](CC)c1cn(Cc2cccc(Cl)c2)nn1)(C(C)C)C(C)C | 0.849
C=CCOC(=O)[C@H]1[C@@H]2C(=O)O[C@@H](c3ccccc3)[C@@H](c3ccccc3)N2[C@@H](c2ccc(OCCOC(=O)[C@H]3C[C@H]4C(=O)N[C@@H](CCCCNC(C)=O)C(=O)N4[C@H]3c3cccc(OCCO)c3)cc2)[C@]12C(=O)Nc1ccccc12 | 2.14
C=C(COC)/C(=C/C[C@@H](OC(=O)c1ccncc1)c1ccc(CO)o1)c1cc(C(=O)OC)ccc1OC | 0.68
CC(C)C(=C=CC[C@@H](O)c1ccc(OCCO)cc1)C[C@@H](O)COCc1ccccc1 | -0.547
CCCCCCc1nc(-c2cc(C)c(OC)c(C)c2)cc2c1[Si](C(C)C)(C(C)C)OC2 | -0.164
COc1cc2c(cc1O)C(C1CC1)N(Cc1sc3ccccc3c1Cl)CC2 (stereo not drawn) | 1.53
COCCOC(=O)N1C(=O)[C@@]2(c3cc(C#CCC(C(=O)OC)C(=O)OC)ccc31)[C@H](C(=O)N1CCN(c3ncccn3)CC1)[C@H]1C(=O)O[C@H](c3ccccc3)[C@H](c3ccccc3)N1[C@@H]2c1ccccc1OCCO | 1.02
C[C@H]1NC(=O)[C@@]23C(=O)N[C@@H](Cc4ccccc4)C2[C@H](C)[C@@]2(C)O[C@H]2C3/C=C/C/C=C\CNC(=O)[C@@H]2CCCN2C1=O (stereo partly drawn) | -0.224
CCOC(=O)C[C@H]1[C@H](OC(=O)c2ccc(C(=O)c3ccccc3)cc2)[C@@H](NC(=O)c2ccc3ccccc3n2)c2cc(OCCCO)ccc2N1C(=O)c1ccccc1 | -0.0053
CCCC[C@@H]1C[C@H]1[C@@H](NC(=O)c1cccs1)c1ccc(-c2ccccc2)cc1 | 0.433
COC(=O)[C@@]1(Cc2ccc(OC)cc2)[C@H]2c3cc(C(=O)N4CCCC4)n(Cc4ccc(O)c(OC)c4)c3C[C@H]2CN1C(=O)c1ccccc1 | 2.89
[N-]=[N+]=NCc1ccccc1C[C@]1(C(N)=O)COC(c2ccc(OCCCO)cc2)=N1 | 0.0064
C=C(COC)C(=O)CC[C@@H](OC(C)=O)c1ccc(CO)o1 | -0.555
O=C1c2ccccc2[C@](Cc2ccccc2I)(C(=O)NCCN2CCOCC2)[C@H](c2ccc(CO)cc2)N1Cc1ccccc1Cl | 2.09
COCCCNC(=O)[C@]1(CCC(=O)OC(C)(C)C)N=C(c2ccc(OCCCO)cc2)O[C@@H]1c1ccccc1CN=[N+]=[N-] | 1.3
C=CCNC(=O)[C@@H]1[C@H]2C(=O)O[C@H](c3ccccc3)[C@H](c3ccccc3)N2[C@H](c2ccc(OCCO)cc2)[C@@]12C(=O)Nc1ccc(C#CCC(C(=O)OC)C(=O)OC)cc12 | 2.67
COc1cc2c(cc1OC)CN(C(=O)[C@@H]1[C@H]3C(=O)O[C@H](c4ccccc4)[C@H](c4ccccc4)N3[C@H](c3ccccc3OCCO)[C@@]13C(=O)Nc1ccc(C#CCCO)cc13)CC2 | 1.94
C=CCC(OC(C)=O)[C@@H]1[C@@H](N(Cc2cc3ccccc3o2)C(=O)c2cccc3ccccc23)c2cc(OCCCO)ccc2N1C(=O)c1ccc(-c2ccccc2)cc1 (stereo partly drawn) | -0.202
COC(=O)[C@@]1(Cc2ccc(F)cc2)[C@H]2c3cc(C(=O)N4CCCC4)n(CCCNc4ncc(C(F)(F)F)cc4Cl)c3C[C@H]2CN1C(=O)c1ccccc1 | 2.47
CC(C)N1C(=O)c2ccccc2[C@](C)(C(=O)NCCN2CCOCC2)[C@@H]1c1ccc(CO)cc1 | -0.293
CC(C)C(=C=CC[C@@H](O)c1ccc(OCCO)cc1)C[C@@H](O)c1ccccn1 | -0.449
CO[C@H]1O[C@H](CO)[C@@H](OC(=O)Nc2ccc(Oc3ccccc3)cc2)[C@H](OC(=O)Nc2ccc3c(c2)OCO3)[C@H]1OC(=O)Nc1ccc2c(c1)OCO2 | 1.83
